According to PubChem BioAssay AID504773 (Broad Institute, 2011):
Entries with a potency or affinity are not part of this list.

target: Golgi-associated PDZ and coiled-coil motif-containing protein (Homo sapiens) (UniProt Q9HD26); assay: CAL PDZ peptide-binding inhibitors, dose response, biochemical, fluorescence polarization, Cerulean-tagged CAL PDZ, cherry-picks (AID 504773); details: 1 h; series mostly up to 50 µM; activity change, negative = inhibition: at the top concentration;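 also: 0% = DMSO neutral wells and -100% = excess unlabeled competitor peptide wells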

Activity change, negative = inhibition, inactive:
O=C(Nc1cc(Cl)ccc1N1CCOCC1)c1ccc2c(c1)OCCO2 -28%
c1ccc(CNc2nc(NCc3ccccc3)c3ccccc3n2)cc1 -10.5%
Cc1ccc2nc(-c3cccc(Br)c3)cc(C(=O)NC3=NCCS3)c2c1 7.84%
CCc1noc(C)c1C(=O)N1CCCC(CCC(=O)NCc2ccc(F)c(F)c2)C1 (stereo unspecified) 0.002%
COCc1cc(C)nc(SCc2ccccc2)c1C#N -15.4%
CC1CCN(CCCNC(=O)c2ccc3c(=O)n(Cc4ccc(Cl)cc4)c(=S)[nH]c3c2)CC1 25.8%
CC1CCCC(C)N1/N=C/c1ccc(N(C)C)cc1 (stereo unspecified) -16.6%
CCOC(=O)Cn1ncn(-c2ccc(OC(F)(F)F)cc2)c1=O 8.25%
O=C(NC(=S)NCCCN1CCOCC1)c1ccc(Br)cc1 23.6%
C=CCNC(=S)Nc1ccc(C)c(S(=O)(=O)N2CCCCC2)c1 -15.4%
COc1ccc(OC)c(NC(=O)CS(=O)(=O)Cc2ccccc2)c1 8.81%
Cc1cccc(NS(=O)(=O)Cc2ccccc2)c1C 33.6%
FC(F)(F)c1cc(-c2cccs2)nc2ncnn12 -9.28%
CCCCC(CCC(=O)Nc1nccs1)C(=O)O (stereo unspecified) 25.2%
CCCCNC(=S)NNc1c(Cl)cc(Cl)cc1Cl -19.6%
CCCc1cc2c(cc1NC(=O)c1ccco1)OCO2 -11.7%
Cc1c(C(=O)OCC(=O)NC(=O)NC2CCCCC2)cccc1[N+](=O)[O-] 9.38%
Cc1c(Cl)c(C(F)(F)F)nn1CC(=O)NCc1ccco1 -30.4%
C=CCOc1ccc2ccccc2c1CNn1cn[nH]c1=S 33%
Cc1ccc(CN(Cc2cccnc2)C(=S)Nc2cccc(Cl)c2C)cc1 3.3%
CS(=O)(=O)N1CCN(C(=O)c2ccc3c(c2)OCCO3)CC1 -16.2%
COc1cc(NS(=O)(=O)c2ccc(NC(=S)Nc3ccccc3)cc2)nc(OC)n1 -0.366%
Cc1ccc(C(C)NC(=O)Cc2cccs2)c(C)c1 (stereo unspecified) 2.57%
CN(C)/N=C1\CCS(=O)(=O)c2sccc21 20.3%
CCOC(=O)c1ccc(NC(=S)N2CCCC(C(=O)N3CCCC3)C2)cc1 (stereo unspecified) 26.2%
Cc1cc(SC2CCOC2=O)nc2ccccc12 (stereo unspecified) 6.41%
O=C(Nc1cccc(F)c1)c1ccco1 20.3%
Cc1c(Cl)c(C(=O)N2CCCC2)nn1C -31.7%
O=C(CN(Cc1ccccc1)S(=O)(=O)c1ccc(F)cc1)NCCC1=CCCCC1 28.8%
COC(=O)C1CCN(C(=O)/C(C)=C\c2ccccc2)CC1 -13.2%
CCC(C)NC(=O)C1CCCN(C(=O)Nc2ccc(F)cc2)C1 (stereo unspecified) 19.3%
COc1ccc(CN2CCCC(N3CCN(c4cccc(Cl)c4)CC3)C2)cc1OC (stereo unspecified) 1.02%
O=C(c1ccccc1)C(CCc1ccccn1)CCc1ccccn1 -15.5%
COc1ccc2ccn(S(=O)(=O)c3ccccc3)c2c1 -31.3%
O=C(Nc1ccc(Cl)cc1)c1ccc(CN2CCc3ccccc3C2)cc1 -19.8%
C/C(=N\NC(=O)c1cc(-c2ccc(C)s2)nc2ccccc12)c1cccnc1 6.59%
